# Test results as given in the supplement of paper PMC8728848.
# The full list was thinned out, with the strongest signals kept by preference.
# Columns and labels:
# Assay in all cases: glycan array binding signal (z-score within array); higher = stronger binding
# Conditions in all cases: glycan notation: IUPAC condensed, linker removed
# [1] = molecular target: Fuc(a1-2)Gal(b1-3)GlcNAc(b1-2)Man(a1-3)[Fuc(a1-2)Gal(b1-3)GlcNAc(b1-2)Man(a1-6)]Man(b1-4)GlcNAc(b1-4)GlcNAc
# Outline: (§1)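 Glycan array binding is given as a within-array Z-score, which can be read as non-binding when negative. The arrays, 3228 of them, came from the Consortium for Functional Glycomics database and were retained only where the protein sequence was available. Z-scores were averaged across arrays of the same protein sequence at different concentrations or buffers and across linkers.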
# [2] = molecular target: Fuc(a1-2)Gal(b1-3)GlcNAc(b1-3)GalNAc
# Outline: as §1
# [3] = molecular target: Fuc(a1-2)Gal(b1-4)GlcNAc6S
# Outline: as §1
# [4] = molecular target: Fuc(a1-2)Gal(b1-4)[Fuc(a1-3)]GlcNAc
# Outline: as §1
# [5] = molecular target: Fuc(a1-2)Gal(b1-4)[Fuc(a1-3)]GlcNAc(b1-2)[Fuc(a1-2)Gal(b1-4)[Fuc(a1-3)]GlcNAc(b1-4)]Man(a1-3)[Fuc(a1-2)Gal(b1-4)[Fuc(a1-3)]GlcNAc(b1-2)Man(a1-6)]Man(b1-4)GlcNAc(b1-4)GlcNAc
# Outline: as §1
# [6] = molecular target: Fuc(a1-2)[Gal(a1-3)]Gal(b1-3)GlcNAc
# Outline: as §1
# [7] = molecular target: Fuc(a1-2)[Gal(a1-3)]Gal(b1-4)GlcNAc(b1-2)Man(a1-3)[Fuc(a1-2)[Gal(a1-3)]Gal(b1-4)GlcNAc(b1-2)Man(a1-6)]Man(b1-4)GlcNAc(b1-4)GlcNAc
# Outline: as §1
# [8] = molecular target: Fuc(a1-2)[GalNAc(a1-3)]Gal(b1-4)Glc
# Outline: as §1
# [9] = molecular target: Fuc(a1-2)[GalNAc(a1-3)]Gal(b1-4)GlcNAc(b1-3)GalNAc
# Outline: as §1
# [10] = molecular target: Fuc(a1-3)[Gal(b1-4)]GlcNAc(b1-2)Man(a1-3)[Fuc(a1-3)[Gal(b1-4)]GlcNAc(b1-2)Man(a1-6)]Man(b1-4)GlcNAc(b1-4)[Fuc(a1-6)]GlcNAc
# Outline: as §1
# [11] = molecular target: Gal(a1-3)Gal(b1-3)GlcNAc(b1-3)GalNAc
# Outline: as §1
# [12] = molecular target: Gal(b1-3)GlcNAc(a1-3)Gal(b1-4)GlcNAc
# Outline: as §1
# [13] = molecular target: Gal(b1-3)GlcNAc(b1-3)Gal(b1-4)[Fuc(a1-3)]GlcNAc
# Outline: as §1
# [14] = molecular target: Gal(b1-3)GlcNAc(b1-3)Gal(b1-4)[Fuc(a1-3)]GlcNAc(b1-6)[Gal(b1-3)GlcNAc(b1-3)]Gal(b1-4)Glc
# Outline: as §1
# [15] = molecular target: Gal(b1-3)GlcNAc(b1-3)GalNAc
# Outline: as §1
# [16] = molecular target: Gal(b1-4)GlcNAc(b1-3)Gal(b1-3)GlcNAc
# Outline: as §1
# [17] = molecular target: Gal(b1-4)GlcNAc(b1-3)Gal(b1-4)GlcNAc(b1-2)[Gal(b1-4)GlcNAc(b1-3)Gal(b1-4)GlcNAc(b1-6)]Man(a1-6)[Gal(b1-4)GlcNAc(b1-3)Gal(b1-4)GlcNAc(b1-2)Man(a1-3)]Man(b1-4)GlcNAc(b1-4)[Fuc(a1-6)]GlcNAc
# Outline: as §1
# [18] = molecular target: Gal(b1-4)GlcNAc(b1-3)Gal(b1-4)GlcNAc(b1-3)Gal(b1-4)GlcNAc(b1-3)Gal(b1-4)GlcNAc(b1-3)Gal(b1-4)GlcNAc(b1-2)Man(a1-3)[Gal(b1-4)GlcNAc(b1-3)Gal(b1-4)GlcNAc(b1-3)Gal(b1-4)GlcNAc(b1-3)Gal(b1-4)GlcNAc(b1-3)Gal(b1-4)GlcNAc(b1-2)Man(a1-6)]Man(b1-4)GlcNAc(b1-4)GlcNAc
# Outline: as §1
# [19] = molecular target: Gal(b1-4)GlcNAc(b1-3)Gal(b1-4)GlcNAc(b1-6)[Gal(b1-3)]GalNAc
# Outline: as §1
# [20] = molecular target: Gal(b1-4)GlcNAc(b1-6)[Gal(b1-4)GlcNAc(b1-3)]GalNAc
# Outline: as §1
# [21] = molecular target: Gal3S(b1-3)GlcNAc
# Outline: as §1
# [22] = molecular target: Gal3S(b1-4)Glc6S
# Outline: as §1
# [23] = molecular target: Gal6S(b1-4)Glc6S
# Outline: as §1
# [24] = molecular target: GalNAc(b1-3)Gal(a1-4)Gal(b1-4)GlcNAc
# Outline: as §1
# [25] = molecular target: GalNAc(b1-3)GlcNAc
# Outline: as §1
# [26] = molecular target: GalNAc3S(b1-4)[Fuc(a1-3)]GlcNAc
# Outline: as §1
binder,measurement,setting,value
Clec39 (Caenorhabditis elegans) (protein) MTSFYDNSSSSSKPVPLKTSRAQKIQILIFDNWKLILYGAISTLILVLAIMFSTLFFALPAANCDENSEPTKYYTTNAEITTTITTTNQKTTSTASSHLTTISSSATQIYSESSSSSTSQSTFTQSPPEISTTTIAPSDFSCQHGFTLVNNKCWKLVTSNQARPDADKICNGYGGATLFSIKSEQDNRAMIHFVKGQDIDFLWSGLLCSAGEPISCIWDIENGSTANYSNFADGFPNIVYGNCVYFITSGDEAGQWGNEQCGQVMNFVCELPATFQGKDGCKNNYEKSCYLRFDLNLTVPQAQNFCLEKCANLVSIHSANEVRFIMTIYDFIGEILIGALAPAQDFIYWLDGTPANYNNLKFFYNSTCVHMTVAPGMQNVGKWFTRFCTETGKFLCKRSIKNSCT,glycan array binding signal (z-score),[1],2.06
same,glycan array binding signal (z-score),[2],1.86
same,glycan array binding signal (z-score),[3],-0.018
same,glycan array binding signal (z-score),[4],0.187
same,glycan array binding signal (z-score),[5],3.52
same,glycan array binding signal (z-score),[6],-0.274
same,glycan array binding signal (z-score),[7],3.03
same,glycan array binding signal (z-score),[8],2.18
same,glycan array binding signal (z-score),[9],-0.527
same,glycan array binding signal (z-score),[10],4.38
same,glycan array binding signal (z-score),[11],-0.178
same,glycan array binding signal (z-score),[12],-0.68
same,glycan array binding signal (z-score),[13],-0.715
same,glycan array binding signal (z-score),[14],0.976
same,glycan array binding signal (z-score),[15],-0.666
same,glycan array binding signal (z-score),[16],-0.657
same,glycan array binding signal (z-score),[17],0.173
same,glycan array binding signal (z-score),[18],3.63
same,glycan array binding signal (z-score),[19],0.593
same,glycan array binding signal (z-score),[20],5.43
same,glycan array binding signal (z-score),[21],-0.524
same,glycan array binding signal (z-score),[22],0.293
same,glycan array binding signal (z-score),[23],2
same,glycan array binding signal (z-score),[24],1.49
same,glycan array binding signal (z-score),[25],-0.927
same,glycan array binding signal (z-score),[26],1.07
